Among the data in PubChem BioAssay AID1159606 (Sanford-Burnham Center for Chemical Genomics, 2016) are inhibition values, retold here.

Molecules are shown by their SMILES. About 7,300 (2%) of roughly 360,000 compounds were called active. This is one part of a sample in which actives are shown more often than they occur. No stated cut-off is given here; in the data, active means inhibition above about 50%; inactive means the rest.

In general, inhibition refers to the change of the read-out against control, counted positive when it falls.

A short description of the assay: blockers of TWEAK-induced Fn14 reporter activity – luciferase reporter cells, uHTS, primary screen (AID 1159606). As to conditions: TWEAK-stimulated Fn14 reporter cells, luciferase luminescence, 8 h; at 10 µM; hits give high values. Background: A reporter such as luciferase makes a cellular process visible.
As to `COc1ccc2c(c1)CC[C@@H]1[C@@H]2CC[C@]2(C)C(=O)CC[C@@H]12`, the inhibition was -3.91% (inactive). For the compound `Cc1ccc(S(=O)(=O)Nc2ccccc2CNc2c(C)n(C)n(-c3ccccc3)c2=O)cc1`, the inhibition is 12.4% (inactive). In the case of `O=S(=O)(NCC1CCCO1)c1ccc2ccccc2c1` (stereo not drawn) it was -2.08% (inactive); in that of `CC(=O)OCC(C)n1c(=O)c2ccccc2n1C(C)=O` (stereo not drawn), 2.6% (inactive). In the case of `COc1cc(C(F)(F)F)nc2c(Br)c(C(C)(C)C)nn12` it was 15.2% (inactive); in that of `O=C(NCc1ccccc1)C1c2ccccc2OCC(=O)N1C1CC1` (stereo not drawn), 4.34% (inactive); in that of `CN(C)S(=O)(=O)N1CCC(Oc2cccc(C(=O)NCCCC3CCCC3)c2)CC1`, 57.2% (active). `O=c1ccc2c(-c3ccccc3S(=O)(=O)O)c3ccc(O)c(O)c3oc-2c1O`: the inhibition is 78% (active). As to `COCCCNC(=O)CNC(=O)c1nn(-c2ccc(OC)cc2)c(=O)c2ccccc12`, the inhibition was 23.9% (inactive). In the case of `CC(NS(=O)(=O)c1ccc(Cl)cc1)C(=O)Nc1ccc2c(c1)OCCO2` (stereo not drawn), the inhibition is 32.7% (inactive).

As for `Cc1ccc(C(=O)/C=C/Nc2ccc(S(=O)(=O)Nc3onc(C)c3C)cc2)cc1`, the inhibition was -32% (inactive). The same measure for `CCC1CCc2c(sc(NC(C)=O)c2C#N)C1` (stereo not drawn): -8.64% (inactive); for `O=C1c2ccccc2C(=O)N1CCC#Cc1ccc2cc(C3(O)CCCCC3)oc(=O)c2c1`: 71.2% (active).

For the compound `CC1COc2ccccc2N1C(=O)c1ccc(F)cc1` (stereo not drawn), the inhibition is 0.29% (inactive). The same measure for `O=C(Nc1ccn(Cc2ccccc2F)n1)c1ccc(COc2ccc(Cl)cc2Cl)o1`: 33.4% (inactive); for `CCCCNC(=O)C[C@@H]1C[C@@]2(C(=O)OCC)CCC=C2N(Cc2cccc3ccccc23)C1=O`: 14.7% (inactive); for `Cc1nn(-c2ccccc2)c(C)c1/C=C/C(=O)OC(C)C(N)=O` (stereo not drawn): -4.83% (inactive). In the case of `CCC(=O)N(Cc1cc2ccccc2[nH]c1=O)c1ccc(OC)cc1` it was -8.72% (inactive); in that of `COc1ccc2oc(N)nc2c1`, -11.6% (inactive); in that of `O=C(COC(=O)c1ccc(NS(=O)(=O)c2cccs2)cc1O)Nc1ccc(F)cc1`, 1.2% (inactive). The same measure for `COCCCn1c(-c2cccs2)nc2nc3ccccc3nc21`: 34.3% (inactive). Take `COc1ccc(N2CC(C(=O)N[C@@H](C)C(=O)N3CCCCC3)CC2=O)cc1` (stereo partly drawn): the inhibition was -3.79% (inactive). Turning to `CCCOc1ccccc1-c1nc(SCCC(=O)O)n[nH]1`, the inhibition is -9.1% (inactive).

Regarding `CCOc1ccc(S(=O)(=O)NCC2CCCO2)cc1` (stereo not drawn), the inhibition is -13.5% (inactive). Take `CC(C)C1Cc2[nH][nH]c(=O)c2C(c2ccc(Cl)cc2)O1` (stereo not drawn): the inhibition is -23.3% (inactive). The same measure for `Cc1ccc(NC(=O)NC(=O)c2ccccc2)cc1F`: -37.5% (inactive). In the case of `CCOC(=O)C1=C(CSc2nccn2C)NC(=O)NC1c1ccc(OC)cc1` (stereo not drawn) it was -0.26% (inactive); in that of `O=c1c2ccccc2ncn1/N=C/c1ccccc1`, 62.7% (active). The same measure for `CCCC(NC(=O)c1ccco1)c1nc2ccccc2[nH]1` (stereo not drawn): 19.6% (inactive); for `C#CCNC(=O)C[C@@H]1C[C@@]2(C(=O)OCC)CCCC=C2N(Cc2ccco2)C1=O`: -4.62% (inactive); for `CC(C)C[C@@H]1Cc2[nH][nH]c(=O)c2[C@H](CCc2ccccc2)O1`: 17% (inactive). In the case of `COc1ccc(-c2csc(NC3OC(=O)c4ccccc43)n2)cc1` (stereo not drawn), the inhibition is 66.2% (active). The same measure for `Cc1oc2cc(Br)c(O)c(Br)c2c1C(=O)c1ccccc1`: -24.8% (inactive); for `COC(=O)CCCCC1=CCC2C(=O)C=C(O)C2C1` (stereo not drawn): -0.75% (inactive); for `CN(C)CCn1c2c(c(SCC(=O)Nc3ccccc3C(F)(F)F)nc1=O)CCCC2`: -2.47% (inactive). In the case of `N#Cc1cccc(NC(=O)COC(=O)c2ccccc2C(=O)c2ccc(Cl)c([N+](=O)[O-])c2)c1` it was 99.5% (active). In the case of `COCCCNC(=O)CC1C[C@H](C(=O)N2CCCCC2)[C@@]2(CCc3ccccc3)c3[nH]c4ccccc4c3CCN2C1=O` (stereo partly drawn) it was 17.5% (inactive); in that of `Cc1ccc(C)c(NC(CC(=O)c2ccccc2)C(=O)OCC(=O)c2cccs2)c1` (stereo not drawn), -31.8% (inactive); in that of `Cc1ccc(-c2c[n+](=O)c3c(n2[O-])CCC3)cc1`, -2.42% (inactive). As to `C(=N\Nc1ccc2ccccc2n1)/c1ccc2c(c1)OCO2`, the inhibition was 86.3% (active).

For `CCc1ccccc1OCC(=O)Nc1ccc(C)c(S(=O)(=O)N2CCCCCC2)c1`, the inhibition is 12.8% (inactive). In the case of `COc1ccccc1OCCCC(=O)Nc1ccc2c(c1)OCCO2` it was -33.3% (inactive); in that of `Cn1c(N2CCOCC2)c(C=O)c2ccccc21`, -2.19% (inactive); in that of `O=C1OC(Oc2ccc(Br)cc2)(c2ccccc2)c2ccccc21` (stereo not drawn), 7.48% (inactive). The same measure for `O=C(COC(=O)c1ccc(O)cc1O)c1ccc2c(c1)OCCO2`: -18.5% (inactive); for `NC(N)=Nc1nc(-c2ccccc2)c2cc(Cl)ccc2n1`: -9.76% (inactive); for `COc1cccc(N(CC(=O)NC2CCCCCC2)S(=O)(=O)c2ccccc2)c1`: -34.4% (inactive). In the case of `COc1ccc(NC(=O)/C(Cl)=C(/Cl)S(=O)Cc2ccc(C)cc2)cn1` (stereo not drawn) it was 97.5% (active).

With `OCCC1CN(Cc2ccc(Oc3ncccn3)cc2)CCN1CCc1ccccc1` (stereo not drawn), the inhibition is 75.5% (active). The same measure for `O=c1c2cc(Br)ccc2nc(-c2cccc(Cl)c2)n1O`: 12.1% (inactive).

`CCCCNC(=O)CSc1nc2ccc(NC(=O)CSc3nnc(COc4ccccc4C)n3C)cc2s1`: the inhibition is -37.4% (inactive).

In the case of `O=C(NCC1CCC(C(=O)O)CC1)OCc1ccccc1` (stereo not drawn), the inhibition is 3.36% (inactive). In the case of `Cc1ccc(-n2c(C)cc(C(=O)CN3C(=O)C(=O)N(C4CCCC4)C3=O)c2C)cc1` it was 40.7% (inactive); in that of `O=C(/C=C\c1cn(-c2ccccc2)nc1-c1cccs1)N1CCOCC1`, 98.4% (active); in that of `CC(=O)NC(C(=O)NCC(N)=O)C(C)C` (stereo not drawn), -1.22% (inactive). In the case of `COc1cc(OC)c2c(-c3cccc(-c4cccc(N)c4)c3)cc(=O)oc2c1` it was 54.3% (active). As to `CC(NC(=O)COC(=O)c1ccc(Cl)cc1O)c1ccc(F)cc1` (stereo not drawn), the inhibition was -8.36% (inactive). The same measure for `Cc1onc(-c2ccccc2Cl)c1C(=O)OCc1nnc(-c2ccccc2)o1`: -0.22% (inactive).
